The values that follow come from PubChem BioAssay (NCATS).

For test [1] the following is noted: Ebola virus entry assay, green fluorescence channel.
For test [2] the following is noted: Ebola virus entry assay, green fluorescence channel. This is another data set of the same source.
For test [3] the following is noted: Ebola virus entry assay, ratio channel readout.
For test [4] the following is noted: Ebola virus entry assay, blue channel fluorescence.
The conditions of test [5]: Ebola virus entry assay, ratio channel.
For test [6] the following is noted: Ebola virus entry assay, reporter ratio channel; AC50: Channel type: primary unless noted; outcome: Channel type: primary unless noted.
For test [7] the following is noted: Ebola virus entry cell assay, ratio channel.
The conditions of test [8]: Ebola virus entry assay, green channel fluorescence.
The conditions of test [9]: Ebola virus entry assay, blue channel fluorescence. This is another data set of the same source.
The conditions of test [10]: Ebola virus entry assay, blue channel (ratio component).
The conditions of test [11]: Ebola virus entry reporter assay, green channel fluorescence.
For test [12] the following is noted: Ebola virus entry assay, blue channel fluorescence. This is another data set of the same source.

Molecules are shown by their SMILES. “And” between values parts separate entries of the source, which are not always exact repeats. Equal entries are not always repeated. For some assays here: Entries with a potency or affinity are not part of this list. The source made the active and inactive calls.
Wherever efficacy is given: 0% is about no effect.

Turning to `CCN(CC)C(=S)SSC(=S)N(CC)CC`, in test [1], the efficacy was -47.8% (inactive). In addition, the result in [2], in test [3] and in test [7] was inactive. Also, the AC50 in test [4] was 7.08 µM (active); in test [5] it was 7.94 µM (active) and 22.4 µM (active); in [6] it was 7.94 µM (active) and 22.4 µM (active).
`CC1=C(C(=O)O)N2C(=O)[C@@H](NC(=O)[C@H](N)c3ccc(O)cc3)[C@H]2SC1`: in test [1], the efficacy was -8.88% (inactive). Also, the call in [2], in test [3], in test [4], in [5], in [8] and in test [9] was inactive. For the same compound, the result in test [6], in [10], in [11] and in [7] was inactive.
On to `CC(C)NCC(O)COc1cccc2[nH]ccc12` (stereo unspecified), for which, in test [1], the efficacy was -19.5% (inactive). The call in test [12], in test [3], in [5], in test [8], in [9] and in test [7] was inactive. In addition, the AC50 in [4] and in [6] was 39.8 µM (active) in each case.
With `CC[C@@H](CO)NC(=O)[C@@H]1C=C2c3cccc4c3c(cn4C)C[C@H]2N(C)C1`, in test [1], the efficacy was 9.51% (inactive). The result in [12], in test [3], in test [5], in test [8], in [9] and in test [6] was inactive. For the same compound, the result in [7] was inactive.
As to `Cc1ncc([N+](=O)[O-])n1CCO`, the efficacy in test [1] is -56.3% (inactive). Further, the call in test [2], in test [3], in test [5], in [8], in [6] and in test [11] was inactive. For the same compound, the outcome in test [7] was inactive.
On to `CCCCc1nc(Cl)c(CO)n1Cc1ccc(-c2ccccc2-c2nn[nH]n2)cc1`, for which the efficacy in [1] is -25.2% (inactive). Moreover, the outcome in test [2], in test [3], in test [4], in test [5], in test [8] and in [9] was inactive. Further, the result in test [6], in test [10], in [11] and in test [7] was inactive.
As to `CN[C@H]1CC[C@@H](c2ccc(Cl)c(Cl)c2)c2ccccc21`, the efficacy in test [1] was -213% (inactive). In [2], the call was inactive. The AC50 in test [4] is 2 µM (active); in [5] it was 1.58 µM (active); in test [6], 1.58 µM (active).
As for `CNCCC(Oc1ccc(C(F)(F)F)cc1)c1ccccc1` (stereo unspecified), the efficacy in [1] was -180% (inactive). Besides, the AC50 in test [12] was 14.1 µM (active); in [4] it was 8.91 µM (active); in test [5], 3.55 µM (active); in [6], 3.55 µM (active); in test [7] it was 12.6 µM (active). Besides, the result in test [3] was inactive.
On to `CCOC(=O)[C@H](CCc1ccccc1)N[C@@H](C)C(=O)N1Cc2ccccc2C[C@H]1C(=O)O`, for which, in test [1], the efficacy was 30.9% (inactive). Also, the outcome in test [2], in [3], in test [5], in test [8], in test [9] and in [6] was inactive. Also, the outcome in [10], in test [11] and in test [7] was inactive.
As for `O=c1[nH]cnc2c1ncn2[C@H]1CC[C@@H](CO)O1`, in [1], the efficacy was -19.1% (inactive). Further, the compound was called inactive in test [2], in test [8], in test [9], in test [6], in test [10] and in test [11]. Further, the result in test [7] was inactive.
Regarding `N=c1nc(N2CCCCC2)cc(N)n1O`, the efficacy in test [1] is -16.3% (inactive). Moreover, the call in test [2], in test [3], in [8], in [9], in test [6] and in test [10] was inactive. Further, the compound was classed as inactive in test [11] and in test [7].
For the compound `CCOC(=O)[C@H](CCc1ccccc1)N[C@@H](C)C(=O)N1[C@H](C(=O)O)C[C@@H]2CCC[C@@H]21`, in test [1], the efficacy is -29.2% (inactive). Further, the result in test [12], in test [3], in test [5], in [8], in test [9] and in test [6] was inactive. Besides, the outcome in [10], in [11] and in test [7] was inactive.
As for `CC(C)c1nc(CN(C)C(=O)N[C@H](C(=O)N[C@@H](Cc2ccccc2)C[C@H](O)[C@H](Cc2ccccc2)NC(=O)OCc2cncs2)C(C)C)cs1`, the efficacy in test [1] was 31.8% (inactive). In addition, the result in test [2], in test [3], in test [4], in test [9], in test [10] and in test [11] was inactive. The outcome in test [7] was inactive. Further, the AC50 in test [5] and in test [6] was 22.4 µM (active) each time.
As for `COc1ccc(OC)c(C(O)CNC(=O)CN)c1` (stereo unspecified), the efficacy in test [1] is 13.6% (inactive). The outcome in test [12], in test [3], in test [4], in test [8], in test [9] and in [6] was inactive. For the same compound, the result in test [10] and in test [7] was inactive.
`NCCc1cc(O)c(O)cc1O`: the efficacy in [1] is -42% (inactive). The results for the AC50 in test [4] and in test [6] were 25.1 µM (active) and 39.8 µM (active), respectively. The outcome in test [5] and in test [8] was inactive.
For `Oc1ccccc1-c1ccccc1`, in test [1], the efficacy is 11.7% (inactive). Further, the compound was classed as inactive in [4], in test [5], in test [8] and in [6].
As for `N[C@@H](Cc1ccc(Oc2cc(I)c(O)c(I)c2)c(I)c1)C(=O)O`, the efficacy in [1] is -32% (inactive). Besides, the compound was called inactive in test [4], in test [5], in test [8], in test [6] and in [10].
Take `Oc1cccc2cccnc12`: the efficacy in test [1] is -17.8% (inactive). Moreover, the result in [4], in test [5], in test [8] and in [6] was inactive.
Regarding `NN=C(N)N`, the efficacy in [1] is -37.7% (inactive). For the same compound, the call in [4], in [5], in [8], in [6] and in test [10] was inactive.
`CC(=O)[C@H]1CC[C@H]2[C@@H]3CC[C@H]4C[C@](C)(O)CC[C@]4(C)[C@H]3CC[C@]12C`: the efficacy in test [1] was 28.4% (inactive). Besides, the result in test [4], in [5], in [8], in [6] and in [10] was inactive.
Consider `Cc1cccc(C)c1NC1=NCCCS1`, for which, in test [1], the efficacy was -17.5% (inactive). In addition, the compound was classed as inactive in test [4], in [5], in test [8], in test [6] and in test [10].
For the compound `CC1NCCOC1c1ccccc1` (stereo unspecified), in [1], the efficacy is -41.7% (inactive). Besides, the call in [4], in [5], in test [8], in test [6] and in test [10] was inactive.
Take `O=[N+]([O-])c1cc([As](=O)(O)O)ccc1O`: the efficacy in test [1] was -13% (inactive). Moreover, the call in test [4], in test [5], in test [8], in test [6] and in [10] was inactive.
For the compound `CCOP(=S)(OCC)Oc1cc(C)nc(C(C)C)n1`, the efficacy in [1] was 13.4% (inactive). In addition, the call in test [4], in [5], in [8], in [6] and in test [10] was inactive.
On to `CCN(CC)C(=O)N[C@@H]1C=C2c3cccc4[nH]cc(c34)C[C@@H]2N(C)C1`, for which, in [1], the efficacy was 16% (inactive). Further, the call in test [4], in [5], in [8] and in test [10] was inactive. Besides, in [6], the half-maximal activity concentration (AC50) is 31.6 µM (active).
In the case of `CC(C)Oc1ccc2c(=O)c(-c3ccccc3)coc2c1`, the efficacy in test [1] was 27.1% (inactive) and 23.5% (inactive). Further, the compound was called inactive in test [4], in test [5], in [8], in test [6] and in test [10].
With `c1ccc2c(c1)OCC(C1=NCCN1)O2` (stereo unspecified), the efficacy in test [1] was 12.1% (inactive). The outcome in test [4], in test [5], in [8] and in test [10] was inactive. Moreover, the AC50 in test [6] is 35.5 µM (active).
Consider `COc1ccc(Cc2nccc3cc(OC)c(OC)cc23)cc1OC`, for which the efficacy in test [1] was 13% (inactive). Moreover, the outcome in [4], in test [5], in [8], in test [6] and in test [10] was inactive.
Consider `CCCCOCCOCCOCc1cc2c(cc1CCC)OCO2`, for which the efficacy in test [1] is -21% (inactive). Besides, the outcome in test [4], in [5], in test [8], in test [6] and in test [10] was inactive.
For the compound `CC[N+](CC)(CC)CC`, the efficacy in [1] is -18.6% (inactive). Also, the outcome in test [4], in test [5], in test [8], in [6] and in [10] was inactive.
For the compound `CCCC1CCCCN1` (stereo unspecified), the efficacy in test [1] was -19.4% (inactive). In addition, the outcome in test [4], in test [5], in [8], in test [6] and in [10] was inactive.
Regarding `CCCN1CCC[C@@H]2Cc3[nH]ncc3C[C@H]21`, in test [1], the efficacy was -15.1% (inactive). The result in test [4], in [5], in test [8], in test [6] and in [10] was inactive.
`Nc1ccncc1`: in test [1], the efficacy is -10% (inactive). Moreover, the compound was classed as inactive in [4], in [5], in [8], in test [6] and in test [10].
With `CC(C)(N)Cc1ccc(Cl)cc1`, in test [1], the efficacy is 29.5% (inactive). Moreover, the call in test [4], in [5], in [8], in [6] and in [10] was inactive.
As for `CC/C=C(\C(=O)N[C@@H]1C(=O)N2C(C(=O)OCOC(=O)C(C)(C)C)=C(COC(N)=O)CS[C@H]12)c1csc(N)n1`, in [1], the efficacy was 11.1% (inactive) and -32.9% (inactive). Further, the compound was classed as inactive in test [4], in [5], in test [8], in test [6] and in test [10].
As for `N#CC(C#N)=Cc1ccc(O)c(O)c1`, in test [1], the efficacy is -17.1% (inactive). In addition, the call in test [4], in [5], in [8], in test [6] and in test [10] was inactive.
